Measured values published in the supplement of paper PMC10338343.
± gives the standard deviation.

Each sequence was assayed on MILI (PIWIL2) piRISC loaded with L1MC piRNA (26 nt) (assay: pre-steady-state target cleavage rate (min^-1); guide: L1MC piRNA 5'p-UAACUAAAUACUAUGCAAGCUGUAGG; MIWI and MILI are mouse PIWI proteins and EfPiwi is from a freshwater sponge; tags in brackets are library labels; higher = faster piRNA-guided slicing of the target). Details: auxiliary factor: 500 nM mouse GTSF1.
Method in brief: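 The method was Cleave-'n-Seq, in which uncleaved targets from a transcribed, DNA-blocked target RNA library were sequenced after exposure to active affinity-purified piRISC carrying one synthetic guide, with or without GTSF1 partner protein. Reactions contained 0.1 nM library, 1 nM piRISC and, where present, 500 nM GTSF1 in HEPES–potassium acetate buffer at 33 °C for 0–8 or 0–960 min. Reads were normalised to depth and to weakly complementary targets, three trials were pooled, and k3 was capped at 0.0001 min^-1. The pre-steady-state cleavage rate came from a burst-and-steady-state fit.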
UCCUGGAACAGCUUGCAUAUAUUUAGUUA was tested, and the “pre-steady-state target cleavage rate” value was 0.0331 ± 0.0059. With UCCUGGAUGAGCUUGCAUAGUAUUAUGAAA the “pre-steady-state target cleavage rate” value was 0.00473 ± 0.0045. In the case of UCCUGCUACAGCAAGCAUAGUAUUUAGAAA, the “pre-steady-state target cleavage rate” value is reported as 0.217 ± 0.052. With UCCUGGAUGUGCUUGCAUAGAAUUUAGUUA the “pre-steady-state target cleavage rate” value was 0.0203 ± 0.0071. UCCUGGAUGUCGAAGCAUAGUAUUUAGAUA was tested, and the “pre-steady-state target cleavage rate” value was 0.00991 ± 0.0044. With UCCUGGAUCAGCUUGGAUAGUAUUUACUUA the “pre-steady-state target cleavage rate” value was 0.107 ± 0.026. UCCUGGAUCAGCUUGCAUAGUAUAUUCAAA was tested, and the “pre-steady-state target cleavage rate” value was 0.0428 ± 0.01. UCCUGGAUGUCGAUGCAUAGUAUUGAGUUA was tested, and the “pre-steady-state target cleavage rate” value was 0.0608 ± 0.013. In the case of UCCUGGAUGUCGAAGACAUAGUAUUUAGUUA, the “pre-steady-state target cleavage rate” value is reported as 0.0117 ± 0.0056. For UCCUGGAUGUCGAACCAUAGUUUUUUGUUA, the “pre-steady-state target cleavage rate” value was under 0.0001. In the case of UCCUCCUACAGCUUGCUUAGUAUUUUCAAA, the “pre-steady-state target cleavage rate” value is reported as 0.0605 ± 0.014. With UCCUGCUACAGCAACCAUAGUAUUUAGAAA the “pre-steady-state target cleavage rate” value was 0.102 ± 0.03. UCCUGGAUCAGCUUGCAUACUAUUUAGAUA was tested, and the “pre-steady-state target cleavage rate” value was 0.0139 ± 0.0058. With UCCUGGAUCAGCUUGCAAUCUAUUUAGUAA the “pre-steady-state target cleavage rate” value was 0.0108 ± 0.0043. With UCCUGGUACAGCUUGCAUAGUUUUUACAAA the “pre-steady-state target cleavage rate” value was 0.0185 ± 0.0077. For UCCUGGAUGUCGAAGCAUCGUAUUUAGUUA, the “pre-steady-state target cleavage rate” value was 0.00755 ± 0.0031. UCCUGGAACAGCAUGCAUAGUAUUUACAAA was tested, and the “pre-steady-state target cleavage rate” value was 0.182 ± 0.035. UCCUGGUACAGCUUGCAUACUAUUUUGUUA was tested, and the “pre-steady-state target cleavage rate” value was 0.0288 ± 0.011. For UCCUGGUACAGCUUGCAUAGUUUUUAGAAA, the “pre-steady-state target cleavage rate” value was 0.0221 ± 0.011. With UCCUGGAACAGCUUGCAUAGUAUAAACAAA the “pre-steady-state target cleavage rate” value was 0.0505 ± 0.015. In the case of UCCUGGAUGUCGUUGCAUAGUAUUUAUGUUA, the “pre-steady-state target cleavage rate” value is reported as 0.137 ± 0.04. For UCCUGGAUGUCGUUGCAUAGUAUUUAGCUUA, the “pre-steady-state target cleavage rate” value was 0.0208 ± 0.0083. For UCCUGGUACAGCUUGCAUAGUAAAUAGUAA, the “pre-steady-state target cleavage rate” value was 0.151 ± 0.045. For UCCUGGAUGUCGAAUCAUAGUAUUUAGUUA, the “pre-steady-state target cleavage rate” value was 0.00554 ± 0.0026. With UCCUGGUACAGCUUGCAUAGUAUUAUCAAA the “pre-steady-state target cleavage rate” value was 0.0127 ± 0.0058. UCCUGGAUGUGCUUGCAUAGUAAAUAGUAA was tested, and the “pre-steady-state target cleavage rate” value was 0.0121 ± 0.0056. In the case of UCCUGGAUGUCGUUGCAUAGUAUUCAGUUA, the “pre-steady-state target cleavage rate” value is reported as 0.0553 ± 0.018. In the case of UCCUGGAUGUCCUUGCAUAGUAUUUUCAAA, the “pre-steady-state target cleavage rate” value is reported as 0.023 ± 0.0094. With UCCUGGUACAGCUUGCAUAAGUAUUUAGUUA the “pre-steady-state target cleavage rate” value was 0.00838 ± 0.0052. With UCCUGGAUGUCCUUGCAUUGAAUUUAGUUA the “pre-steady-state target cleavage rate” value was 0.00493 ± 0.0046. For UCCUGGUACAGCUUGCAUACUAUAUAGUUA, the “pre-steady-state target cleavage rate” value was 0.0326 ± 0.013. UCCUGGAUGUCGUUGCAUAGCAUUUAGUUA was tested, and the “pre-steady-state target cleavage rate” value was 0.0206 ± 0.007. With UCCUCCUACAGCUUCGAUAGUAUUUAGAAA the “pre-steady-state target cleavage rate” value was 0.0982 ± 0.019. For UCCUGGAUCAGCUUGCAUAGAUUUUAGAAA, the “pre-steady-state target cleavage rate” value was 0.00651 ± 0.0043. With UCCUGGAUGUCGAUGCAUAGUAUUUAGAAA the “pre-steady-state target cleavage rate” value was 0.0516 ± 0.015. With UCCUGGAACAGCUUGCAUAGUAUUAUCUUA the “pre-steady-state target cleavage rate” value was 0.0578 ± 0.015.

Same assay, conditions: auxiliary factor: none (no GTSF1)
With “UCCUGGAUGUCGAACCAUAGUAUUUUCAAA [g6:g15:cont:t1A]” the “pre-steady-state target cleavage rate” value was under 0.0001. With UCCUGGAUGUCGAACGUAUGUAUAAAGUUA the “pre-steady-state target cleavage rate” value was under 0.0001. UCCUGGAUGUCGAAGCAUAUAUUUAGUUA was tested, and the “pre-steady-state target cleavage rate” value was under 0.0001. UCCUGGAACAGCUUCGAUAGUAUUUACAAA was tested, and the “pre-steady-state target cleavage rate” value was under 0.0001.
